Sfp inh: qHTS Assay for Inhibitors of Bacillus subtilis Sfp phosphopantetheinyl transferase (PPTase) | 3.5% of 310,000 active | Potency, µM, without a hit: largest response in the series, negative = inhibition, most hits filed as inhibitors | 4'-phosphopantetheinyl transferase ffp (Bacillus subtilis), Q9F4F7 | Biochemical Sfp PPTase activity, qHTS;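 also: the enzyme is Sfp with the accession as filed and its product quenches rhodamine fluorescence; 0% = enzyme reaction without inhibitor and -100% = no enzyme wells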
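Buffer: 50 mM Hepes-Na pH 7.6, 10 mM MgCl2, 0.01% Nonidet P-40, 0.01% BSA. Enzyme 15 nM, pre-exposed to compound 15 min; substrates then added and fluorescence change tracked over 30 min.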
L3MBTL1 block: qHTS Assay for the Inhibitors of L3MBTL1 | Potency, µM (doses to about 57.1 µM), for the others: top-dose activity, negative = inhibition, usual class: inhibitors | AlphaScreen L3MBTL1–H3K9me1 peptide binding | 0.66% of 230,000 active | Lethal(3)malignant brain tumor-like protein 1 (Homo sapiens), Q9Y468; also: % is scaled to controls: 0 for no effect and ±100 for the full control effect; nearly all actives have a fitted effect of over 60% in size
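First, the protein-peptide complex forms for 30 min at room temperature (L3MBTL1 50 nM, biotinylated H3K9me1 peptide 75 nM). Next, compounds are pin-transferred and incubated 30 min. Finally, AlphaScreen beads are added and read after 30 min.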
BAZ2B block: qHTS Assay for Inhibitors of BAZ2B; Bromodomain adjacent to zinc finger domain protein 2B (Homo sapiens), Q9UIF8; AlphaScreen BAZ2B-H3K14Ac peptide displacement; AID 504333, 2011; Potency, µM (top dose mostly 114 µM), inactives show at the top dose activity change, negative = inhibition, most hits filed as inhibitors; 4.4% of 360,000 active; also: % is scaled to controls: 0 for no effect and ±100 for the full control effect; nearly all actives have a fitted effect of over 60% in size
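BAZ2B 50 nM plus b-H3(5-23)K14Ac 50 nM, PBS pH 7.4/0.01% Tween-20, 30 min RT; compound added (max 110 uM), 30 min RT; streptavidin donor/Ni-chelate acceptor beads 10 ug/mL final, 20 min dark; AlphaScreen read.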
G9a inh: qHTS Assay for Inhibitors of Histone Lysine Methyltransferase G9a; Histone-lysine N-methyltransferase EHMT2 (Homo sapiens), Q96KQ7; G9a H3K9 monomethylation, AlphaScreen, 2 h; Potency, µM (highest dose often 102 µM), without a hit: top-dose activity, negative = inhibition, usual class: inhibitors; 8.8% of 350,000 active; AID 504332, 2011; also: % is scaled to controls: 0 for no effect and ±100 for the full control effect; nearly all actives have a fitted effect of over 75% in size
Target sequence (Q96KQ7 913-1193 limits assumed): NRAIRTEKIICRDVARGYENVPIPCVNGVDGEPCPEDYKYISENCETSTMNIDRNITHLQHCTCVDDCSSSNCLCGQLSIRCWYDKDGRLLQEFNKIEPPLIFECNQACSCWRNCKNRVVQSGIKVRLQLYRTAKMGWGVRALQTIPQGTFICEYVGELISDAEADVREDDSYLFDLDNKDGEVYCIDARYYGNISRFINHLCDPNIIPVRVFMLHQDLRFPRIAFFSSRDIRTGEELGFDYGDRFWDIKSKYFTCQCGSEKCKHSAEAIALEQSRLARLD
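Chemiluminescent proximity detection of H3K9 monomethylation, read after 10 min bead incubation in the dark. Reaction: 20 nM G9a, 500 nM biotin-H3K9 peptide, 20 uM SAM cofactor, 2 h, room temperature, following 15 min enzyme-compound preincubation.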
JMJD2A Tudor: qHTS Assay for Inhibitors of JMJD2A-Tudor Domain | AlphaScreen JMJD2A-Tudor / H3K4me3 peptide binding | Potency, µM (top dose mostly 114 µM), for the others: top-dose activity change, negative = inhibition, usual class: inhibitors | AID 504339, 2011 | 4.4% of 390,000 active; also: % is scaled to controls: 0 for no effect and ±100 for the full control effect; nearly all actives have a fitted effect of over 50% in size
HP1b chromo inh: HTS for Inhibitors of HP1-beta Chromodomain Interactions with Methylated Histone Tails | Chromobox protein homolog 1 (Homo sapiens), P83916 | AlphaScreen HP1-beta / biotin-H3K9me3 peptide binding | Potency, µM (highest dose often 114 µM), for inactives: at the highest dose activity change, negative = inhibition, usual class: inhibitors | 0.56% of 390,000 active; also: nearly all actives have a fitted effect of over 70% in size
Target sequence (P83916 whole entry, looked up): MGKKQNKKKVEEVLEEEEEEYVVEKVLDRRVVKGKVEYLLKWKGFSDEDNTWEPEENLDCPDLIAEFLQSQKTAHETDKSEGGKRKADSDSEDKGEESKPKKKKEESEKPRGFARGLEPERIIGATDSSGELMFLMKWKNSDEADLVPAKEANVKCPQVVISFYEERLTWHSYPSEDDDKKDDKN
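AlphaScreen: HP1-beta (50 nM) preformed 30 min with biotin-H3(1-18)K9me3 peptide (50 nM) in PBS pH 7.4, 0.01% Tween-20. Compound added for 30 min at RT, then streptavidin donor/nickel chelate acceptor beads (10 ug/mL) for 30 min.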
* hit, by the source's call; ? = inconclusive; nt = no result shown; [ ] = remark or other dose. A selection: hits, their analogues and other compounds. The true share with any hit is near 12%. Calls follow the shape of the dose curve; as a rule, active = well fitted curve in the direction sought with a large enough effect; inconclusive = small, poorly fitted or top-dose-only effect, or another doubt; inactive = no such curve, though single readings can be large; an effect the other way counts as inactive or inconclusive. Potency is read from the fitted curve at half-maximal effect.

SMILES	Sfp inh	L3MBTL1 block	BAZ2B block	G9a inh	JMJD2A Tudor	HP1b chromo inh
CCOC(=O)c1c(C)n(C)c2cc([N+](=O)[O-])c(O)c([N+](=O)[O-])c12	10%	-12%	?	-45%	?	-16%
CCOc1ccc(NC(=O)CSc2nnc(CNC(=O)c3ccco3)o2)cc1	10%	nt	-3%	-48%	-3%	46%
Cc1ccc(Nc2cc(-c3ccccc3)nc(C)n2)cc1	nt	nt	13%	6%[59 µM]	7%	54%
CN1CCCN(Cc2ccccc2Br)CC1	79µM*	-13%	?	22µM*	0.89µM*	?
Cc1c(NC(=S)NC(=O)c2ccc(Cl)cc2)c(=O)n(-c2ccccc2)n1C	nt	nt	nt	nt	-13%	12%
CCOc1ccc(/C=C/C(=O)CCC(=O)O)cc1	0%	0%	-3%	20%[59 µM]	-18%	56%
O=C(Nc1nc2n(n1)C(c1ccccc1)C=C(c1ccccc1)N2)c1ccccc1 (stereo unspecified)	nt	nt	20µM*	10µM*	56µM*	50%
Cc1ccc(S(=O)(=O)NC(C)C(=O)Nc2ccc3c(c2)OCO3)cc1 (stereo unspecified)	6%	nt	11%	50µM*	-8%	17%
Cc1ccc(/C(O)=C2\C(=O)C(=O)N(c3cc(C)on3)C2c2cccc(Cl)c2)cc1 (stereo unspecified)	23%	-2%	-5%	45µM*	-16%	30%
COc1ccc(NC(=S)NCc2ccc(F)cc2)cc1	11%	nt	-31%	-2%[2.33 µM]	-9%	39%
Cc1c(C(=O)Nc2cccc(Cl)c2)sc2nc3n(c(=O)c12)N=C(c1cccc(Br)c1)CS3	nt	nt	-2%	-1%[59 µM]	-10%	10%
CC(C)C[C@H](NC(=O)[C@H](CC(C)C)NC(=O)[C@H](Cc1ccc(O)cc1)NC(=O)CNC(=O)[C@H](C)NC(=O)[C@H](CO)NC(=O)[C@H](CC(N)=O)NC(=O)[C@H](CC(C)C)NC(=O)[C@@H](NC(=O)[C@H](Cc1c[nH]c2ccccc12)NC(=O)CN)[C@@H](C)O)C(=O)NCC(=O)N1CCC[C@H]1C(=O)N1CCC[C@H]1C(=O)N1CCC[C@H]1C(=O)NCC(=O)N[C@@H](Cc1ccccc1)C(=O)N[C@@H](CO)C(=O)N1CCC[C@H]1C(=O)N[C@@H](Cc1ccccc1)C(=O)N[C@@H](CCCNC(=N)N)C(N)=O	3%	nt	nt	nt	nt	nt
Cc1cc(C)nc(-n2nc(C)c(Sc3ccc(F)cc3)c2N)n1	-27%	-8%	-4%	50µM*	?	29%
CCn1c(Cc2ccccc2)nnc1SCC(=O)Nc1ccc(OC)cc1	7%	-21%	8%	15%[59 µM]	-12%	30%
COCCNc1cc(N2CCN(C3CCCCC3)CC2)c2noc3c2c1C(=O)c1ccccc1-3	nt	nt	?	?	50µM*	?
FC(F)(F)c1ccc2c(c1)C1C=CCC1C(c1ccncc1)N2 (stereo unspecified)	-7%	?	45µM*	?	?	-8%
COc1ccc(-n2c(Cc3cccn3C)nnc2SCC(=O)NCC2CCCO2)cc1 (stereo unspecified)	50µM*	-6%	-12%	?	-9%	40%
C=CCN1C(c2ccccc2)=CS/C1=C(\C#N)c1nnc2n1CCCCC2	63µM*	8%	?	?	?	19%
CC1(c2ccc(Cl)cc2)NC(=O)N(CC(=O)Nc2ccc(F)cc2)C1=O (stereo unspecified)	18%	nt	0%	12%[59 µM]	-11%	-1%
C/C(=N\Nc1nccnc1Cl)c1ccc(F)cc1	22µM*	44%	-19%	-5%[0.501 µM]	7%	11%
O=C(COc1ccccc1)Nc1ccc(OCc2cc(=O)n3ccsc3n2)cc1	nt	nt	-2%	-2%[59 µM]	-14%	50%
CCCC1=C([O-])C2N=CC=CC2=[N+](c2ccccn2)C1=O (stereo unspecified)	17%	6%	0%	-6%[59 µM]	4%	38%
Cc1cccc(CSc2nc3c(sc4ccccc43)c(=O)n2CCC(=O)NC(C)C)c1	nt	nt	18%	-7%[59 µM]	-7%	65%
CCSc1ccc(-c2cccc([N+](=O)[O-])c2)nn1	-9%	nt	nt	-32%	2%	22%
CC(=O)Nc1csc2ccccc12	15%	7%	-5%	nt	-7%	34%
SMILES	Sfp inh	L3MBTL1 block	BAZ2B block	G9a inh	JMJD2A Tudor	HP1b chromo inh
O=C(NCc1ccc(F)cc1)c1cc2n(n1)CCCN(Cc1ccc(F)cc1)C2=O	nt	nt	-13%	-24%[59 µM]	-3%	19%
CSc1nsc2nc(=O)c(/C=C3\C(C)=Nc4ccccc43)c(N)n12	9%	nt	?	18µM*	-32%	19%
COc1ccc(OC)c(CNc2ncnc3c2nc2n3CCCC2)c1	nt	nt	-14%	-27%[59 µM]	-4%	35%
COc1ccccc1N=c1oc2cc(O)ccc2cc1C(=O)NCC1CCCO1 (stereo unspecified)	-7%	-11%	-9%	23%[59 µM]	-20%	18%
O=C(O)CC1NCCc2ccccc21 (stereo unspecified)	15%	3%	-12%	-33%[59 µM]	-8%[11.4 µM]	13%
COC(=O)c1sccc1NC(=S)Nc1cc(C)ccc1OC	-11%	nt	nt	50µM*	?	12%
CCc1ccc(NC(=O)CSc2ccc(-c3ccco3)nn2)cc1	35µM*	nt	-2%	?	?	-21%
CC(C(=O)N(C)Cc1cccc(F)c1)N1CCN(S(=O)(=O)c2ccc3c(c2)OCCCO3)CC1 (stereo unspecified)	nt	6%	9%	40µM*	-16%	22%
CC(=O)NS(=O)(=O)c1ccc2sc(C)nc2c1	79µM*	0%	-25%	-7%	-7%	25%
Cc1ccc(NC2CCCN(C(=O)CCCN3CCCCC3=O)C2)cc1C (stereo unspecified)	-6%	nt	-38%	nt	-27%	-11%
O=C(Nc1cccc(S(=O)(=O)Nc2ccccc2F)c1)c1ccc2ccccc2n1	8.9µM*	2%	?	2.8µM*	25µM*	?
Cc1cccc(/C=N/NC(=O)CC(=O)NCCc2ccccc2)c1	nt	nt	nt	nt	-20%	-11%
NC(=O)C1CCN(C(=O)CN2CCN(c3cccc(C(F)(F)F)c3)CC2)CC1	12%	4%	2%	-25%	89µM*	-4%
CC(C)CC(NC(=O)C(COC(C)(C)C)NC(=O)C(Cc1ccc(O)cc1)NC(=O)C(CO)NC(=O)C(Cc1c[nH]c2ccccc12)NC(=O)C(Cc1cnc[nH]1)NC(=O)C1CCC(=O)N1)C(=O)NC(CCCN=C(N)N)C(=O)N1CCCC1C(=O)NNC(N)=O (stereo unspecified)	3%	nt	nt	-31%[12.7 µM]	nt	nt
O=c1c2ccccc2sn1-c1cc(S(=O)(=O)N2CCOCC2)ccc1N1CCCC1	0.2µM*	nt	14µM*	?	22µM*	-41%
Nc1ccccc1Nc1nc2ccccc2[nH]1	3%	-19%	?	89µM*	-26%	-7%
CC(=O)c1c(C(=O)O)[nH]c(C(=O)O)c1C	0%	2%	?	16µM*	-18%[11.4 µM]	5%
CC1(C)Cc2c(sc(NC(=S)NC(=O)c3ccccc3)c2C(=O)O)CO1	-10%	-5%	?	40µM*	-31%	-25%
Cc1nc(-c2ccc(F)cc2)sc1CCNC(=O)c1cccs1	nt	nt	-34%	18%[59 µM]	-23%	5%[57 µM]

Screening results: PubChem BioAssay, National Center for Advancing Translational Sciences (NCATS)
